Assay outcomes: PubChem BioAssay, several laboratories
SRC2 inh: inhibits human steroid receptor coactivator 2; inhibition, % at 9 µM; AID 651957; Q15596; HEK293 GAL4-SRC2 luciferase reporter, luminescence; hit rate 0.17% among 370,000;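 active means inhibition above the mean inhibition of all tested compounds plus 3 SD, set per campaign, cut at about 52% in these data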;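 further: 0% = DMSO treated cells and 100% = cells given Gossypol at 36 µM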
NCOA1 inh: inhibits human SRC1 coactivator. Q15788. HEK293 GAL4-SRC1 luciferase reporter, luminescence. inhibition, % at 3.6 µM. hit rate 0.12% among 360,000. AID 588354;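 active means inhibition above the campaign mean plus 3 SD, with each screening campaign given its own cutoff, cut at about 60% in these data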;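 further: 0% = DMSO treated cells and 100% = gossypol at 36 µM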
Gli-Sufu block: antagonists of Gli-Sufu signaling; Sufu-KO-LIGHT fibroblasts, Gli luciferase reporter luminescence; inhibition, % at 5 µM; hit rate 0.74% among 340,000;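 active means inhibition above about 55%, limit read from the data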;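 further: 0% = DMSO-treated cells and 100% = wells with medium but no cells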
Shn3 3UTR inh: reduces Shn3 3'UTR luciferase signal in osteoblasts; Clone20 osteoblast Shn3 3'UTR firefly luciferase, 24 h; inhibition, % at 12.5 µM; hit rate 0.52% among 360,000; AID 588674;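 active means mean inhibition of at least 75% with every replicate also reaching 75%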;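 further: 0% = median of neutral control wells and 100% = pilot-screen positive control compound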
NR5A2 inv ag: suppresses constitutive activity of human LRH-1 | O00482 | HEK293T StAR-luciferase reporter, LRH-1 transfected, 24 h | inhibition, % at 3.6 µM | hit rate 0.13% among 360,000;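 active means inhibition above the mean inhibition of all tested compounds plus 3 SD, cut at about 73% in these data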;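 further: 0% = DMSO wells and 100% = reporter-only cells lacking LRH-1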
Target sequence (O00482 whole entry, looked up): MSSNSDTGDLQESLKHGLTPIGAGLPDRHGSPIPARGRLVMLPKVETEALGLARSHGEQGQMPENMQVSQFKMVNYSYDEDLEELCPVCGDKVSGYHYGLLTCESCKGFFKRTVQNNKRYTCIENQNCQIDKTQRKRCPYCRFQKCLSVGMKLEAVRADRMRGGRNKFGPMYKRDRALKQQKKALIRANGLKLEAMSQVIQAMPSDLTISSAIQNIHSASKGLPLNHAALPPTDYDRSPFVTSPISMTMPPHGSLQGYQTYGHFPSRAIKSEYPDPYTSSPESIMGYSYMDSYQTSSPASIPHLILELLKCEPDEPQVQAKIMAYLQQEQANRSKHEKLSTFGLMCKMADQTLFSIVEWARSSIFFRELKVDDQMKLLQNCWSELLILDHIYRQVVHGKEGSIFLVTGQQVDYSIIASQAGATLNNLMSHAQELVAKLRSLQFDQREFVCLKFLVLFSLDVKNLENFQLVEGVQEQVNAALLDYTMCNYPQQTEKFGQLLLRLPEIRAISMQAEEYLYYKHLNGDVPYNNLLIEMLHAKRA
NCOA3 inh: inhibitors of human steroid receptor coactivator 3 (SRC3). inhibition, % at 3.6 µM. hit rate 0.17% among 360,000. Q9Y6Q9. HEK293 GAL4-SRC3 luciferase reporter, luminescence;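 active means inhibition above a per-campaign cutoff, the mean of all compounds plus 3 SD, cut at about 60% in these data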;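 further: 0% = DMSO-treated cells and 100% = gossypol-treated cells at 36 µM; higher means less SRC3-driven luciferase light from the GAL4 reporter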
Gli antag conf: confirmation of Gli-SUFU pathway antagonists; shares compounds with Gli-Sufu block; Sufu-KO-LIGHT cells, Gli luciferase reporter, luminescence; inhibition, % at 5 µM; hit rate 40% among 2,500; AID 602428;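 active means mean inhibition at 5 µM reaching about 45%, limit read from the data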;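 further: plate controls were DMSO-treated cells for no effect and wells lacking cells for full effect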
Gli cytotox: cytotoxicity counter-screen for Gli-SUFU antagonists | shares compounds with Gli-Sufu block | Sufu-KO-LIGHT cells cytotoxicity, ATP luminescence | cytotoxicity, % at 5 µM | hit rate 32% among 2,500;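 active means mean cytotoxicity at 5 µM above about 25%, limit read from the data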;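 further: cells exposed to compound overnight for roughly 16 to 18 hours; plate controls were DMSO wells with cells for no effect and medium without cells for full effect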
Wnt3a counter: inhibits Wnt3a reporter, counter-screen for Gli-SUFU antagonists; shares compounds with Gli-Sufu block; Wnt-LIGHT cells, Wnt3a-driven luciferase reporter, luminescence; inhibition, % at 6.25 µM; hit rate 20% among 2,500; AID 651995;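 active means mean inhibition above about 25%, limit read from the data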
* marks the source's active call; other numbers are inactive results; ? = inconclusive; / = no result shown. Most compounds without a hit are left out; they make up all but 1.1% or so of the library.

SMILES	SRC2 inh	NCOA1 inh	Gli-Sufu block	Shn3 3UTR inh	NR5A2 inv ag	NCOA3 inh	Gli antag conf	Gli cytotox	Wnt3a counter
CCOc1ccc(Oc2c(Cl)c(Br)nn(Cc3cccc4ccccc34)c2=O)cc1	7	/	/	/	/	/	/	/	/
CN(C)Cc1c(C(=O)N/N=C/c2ccccc2OCc2c(F)cccc2Cl)nnn1-c1nonc1N	-7	4	-3	9	11	6	/	/	/
O=C(Cn1c(NCCO)nc2ccccc21)Nc1cccc(S(=O)(=O)N2CCCC2)c1	-7	6	0	42	-4	13	/	/	/
CCCCCCOc1ccc(/C(C)=N/NC2=NCCN2)cc1[N+](=O)[O-]	-18	-34	16	-11	-92	-37	/	/	/
CC1=C/C(=N\OS(=O)(=O)c2ccccc2)C(C(C)C)=CC1=O	/	-27	7	68	4	32	/	/	/
CCC(C(=O)NCCC(C)C)n1ccc2cc(S(=O)(=O)N3CCCCC3)ccc21 (stereo unspecified)	/	10	67*	78	9	-43	45	23	-9
CCOc1ncccc1C(=O)N1CCN(c2cc(Cl)ccc2C)CC1	12	-6	51	22	14	11	38	54*	-55
CC(C)(C)[C@H]1COC(=O)[C@H](NC(=O)OCC2c3ccccc3-c3ccccc32)C/C=C\C[C@@H](CC(=O)N(CCO)Cc2ccccc2)C(=O)N1	-5	-14	58*	45	-5	-4	52*	14	-40
CCC1(C)Cc2ccccc2-c2c1c(=O)n(Cc1ccccc1)c1nnnn21 (stereo unspecified)	-3	2	75*	11	-4	-1	28	3	-1
Cc1ccc(CC2SC(=Nc3ccccc3)N(c3ccccc3)C2=O)cc1 (stereo unspecified)	-1	4	58*	6	9	12	19	9	-13
O=C(OC12CCCN(C1)/C(=C/c1ccc(Cl)cc1)C2)c1ccc(Cl)cc1 (stereo unspecified)	14	/	/	/	/	/	/	/	/
COc1ccc(C(=O)N2CCN(c3ccc([N+](=O)[O-])c(NCCc4ccc(OC)c(OC)c4)c3)CC2)cc1	18	23	79*	75	35	32	76*	32*	-17
O=C(Nc1ccc(F)cc1)OCc1cn(Cc2cccc(Cl)c2)nn1	-11	/	/	/	/	/	/	/	/
CC(/C=C1\SC(=O)N(CCCC(=O)O)C1=O)=C\c1ccccc1	93*	26	60*	?	20	42	73*	12	100*
CCCCCCn1c(=O)[nH]c2c(c1=O)CCC2	12	-2	4	10	-11	11	/	/	/
NC(N)=NN=C(c1ccc(F)cc1)c1ccc(C(F)(F)F)cc1	-2	12	57*	-11	12	22	36	50*	-43
COc1ccccc1N1CCN(/N=C/c2ccc(O)c(O)c2)CC1	-3	/	55	/	/	/	25	1	18
O=C(Nc1cccc(NC(=O)c2ccco2)c1)c1ccccc1	-16	11	52	-38	11	-7	16	7	18
COc1ccc(-n2c(-c3ccc(Cl)cc3)c[n+]3c2CCc2ccccc2-3)cc1	29	23	85*	76	55	49	86*	28*	13
O=C(Nc1ccc(F)cc1)OCc1cn(Cc2cccc(F)c2F)nn1	-20	/	/	/	/	/	/	/	/
Clc1cccc(C[n+]2cc(-c3ccccc3)n3c2CCC3)c1	-8	15	48	15	-5	-5	/	/	/
OCCC1CN(Cc2ccccc2O)CCN1CCCc1ccccc1 (stereo unspecified)	-3	4	54	64	8	-6	30	-1	-43
CC(=O)c1ccc(-n2cc(-c3ccc(C(C)(C)C)cc3)[n+]3c2SCCC3)cc1	11	-7	73*	31	9	31	65*	22	-51
CN1CCN(C(=O)CCNC(=O)Cn2ccc3ccccc3c2=O)CC1	-41	-3	99*	3	6	-9	10	2	-9
O=C1CCC2S/C(=C/Nc3ccc(C(F)(F)F)cc3)C(=O)N12 (stereo unspecified)	72*	33	58*	57	10	31	60*	2	106*
SMILES	SRC2 inh	NCOA1 inh	Gli-Sufu block	Shn3 3UTR inh	NR5A2 inv ag	NCOA3 inh	Gli antag conf	Gli cytotox	Wnt3a counter
Cc1cc(C)nc(/N=C(\N)Nc2ccc(OCCC(C)C)cc2)n1	12	22	26	64	26	41	/	/	/
O=C(Oc1ccccc1N1C(=O)C2CC=CCC2C1=O)c1ccc(Br)cc1 (stereo unspecified)	-14	-11	52	-14	-3	17	17	11	-16
CS(=O)(=O)N[C@@H]1C[C@@H]2O[C@H](CO)CC[C@@H]2O[C@@H]1CCc1ccc(-c2ccccc2F)cc1	-11	/	/	/	/	/	/	/	/
COc1ccc(S(=O)(=O)Cc2ccc(C(=O)NCc3ccccc3)o2)cc1	22	-6	-3	11	0	7	/	/	/
COC(=O)[C@@H]1C[C@@]2(c3ccccc3)c3ccccc3N(S(=O)(=O)c3ccccc3)[C@H]2N1C(=O)CNC1CCCCC1	28	/	/	/	/	/	/	/	/
Cc1ccccc1C(=O)Oc1ccccc1N1C(=O)C2CC=CCC2C1=O (stereo unspecified)	1	-6	9	-35	6	27	/	/	/
C=Cn1cc[n+](CC(=O)c2ccc(-c3ccccc3)cc2)c1	-2	11	53	4	4	5	37	8	-29
CC(=O)c1cc(-c2ccccc2)n(CCC(=O)NC2CCCCCCC2)c1C	5	3	70*	1	-16	-5	13	-10	-44
O=C(Nc1cccc(S(=O)(=O)Nc2ccc(Cl)cc2)c1)c1ccc(Cl)nc1	24	-9	68*	91*	58	22	64*	39*	23
CCNC(=O)/C(C#N)=C/c1c(N(Cc2ccccc2)Cc2ccccc2)nc2ccccn2c1=O	-2	7	88*	32	13	7	27	-1	-26
COC(=O)c1sc(N)c(C(=O)OC)c1CSc1nnnn1C	-3	12	99*	-5	24	24	24	2	11
c1ccc(N2CCN(Cc3ccnc4ccccc34)CC2)cc1	25	20	15	27	6	25	/	/	/
COC(=O)C1CN(Cc2cn(CCOC(C)=O)nn2)CCS(=O)(=O)N1Cc1ccc(C)cc1 (stereo unspecified)	4	/	/	/	/	/	/	/	/
Cc1cc(NC(=O)Cc2ccccc2)c2ccccc2n1	34	38	66*	77	22	27	59*	37*	30*
